KDM5B inhibitor: inhibitors of human KDM5B histone demethylase; Q9UGL1; KDM5B demethylase, FDH-coupled NADH fluorescence (FDH is formaldehyde dehydrogenase); Potency, µM (doses to about 57.7 µM), usual class: inhibitors; actives 2.6% (n = 220,000); AID 1347165; active = well fitted inhibition curve with a large enough effect; also: nearly all actives have a fitted effect of over 70% in size
Target sequence (Q9UGL1 whole entry, looked up): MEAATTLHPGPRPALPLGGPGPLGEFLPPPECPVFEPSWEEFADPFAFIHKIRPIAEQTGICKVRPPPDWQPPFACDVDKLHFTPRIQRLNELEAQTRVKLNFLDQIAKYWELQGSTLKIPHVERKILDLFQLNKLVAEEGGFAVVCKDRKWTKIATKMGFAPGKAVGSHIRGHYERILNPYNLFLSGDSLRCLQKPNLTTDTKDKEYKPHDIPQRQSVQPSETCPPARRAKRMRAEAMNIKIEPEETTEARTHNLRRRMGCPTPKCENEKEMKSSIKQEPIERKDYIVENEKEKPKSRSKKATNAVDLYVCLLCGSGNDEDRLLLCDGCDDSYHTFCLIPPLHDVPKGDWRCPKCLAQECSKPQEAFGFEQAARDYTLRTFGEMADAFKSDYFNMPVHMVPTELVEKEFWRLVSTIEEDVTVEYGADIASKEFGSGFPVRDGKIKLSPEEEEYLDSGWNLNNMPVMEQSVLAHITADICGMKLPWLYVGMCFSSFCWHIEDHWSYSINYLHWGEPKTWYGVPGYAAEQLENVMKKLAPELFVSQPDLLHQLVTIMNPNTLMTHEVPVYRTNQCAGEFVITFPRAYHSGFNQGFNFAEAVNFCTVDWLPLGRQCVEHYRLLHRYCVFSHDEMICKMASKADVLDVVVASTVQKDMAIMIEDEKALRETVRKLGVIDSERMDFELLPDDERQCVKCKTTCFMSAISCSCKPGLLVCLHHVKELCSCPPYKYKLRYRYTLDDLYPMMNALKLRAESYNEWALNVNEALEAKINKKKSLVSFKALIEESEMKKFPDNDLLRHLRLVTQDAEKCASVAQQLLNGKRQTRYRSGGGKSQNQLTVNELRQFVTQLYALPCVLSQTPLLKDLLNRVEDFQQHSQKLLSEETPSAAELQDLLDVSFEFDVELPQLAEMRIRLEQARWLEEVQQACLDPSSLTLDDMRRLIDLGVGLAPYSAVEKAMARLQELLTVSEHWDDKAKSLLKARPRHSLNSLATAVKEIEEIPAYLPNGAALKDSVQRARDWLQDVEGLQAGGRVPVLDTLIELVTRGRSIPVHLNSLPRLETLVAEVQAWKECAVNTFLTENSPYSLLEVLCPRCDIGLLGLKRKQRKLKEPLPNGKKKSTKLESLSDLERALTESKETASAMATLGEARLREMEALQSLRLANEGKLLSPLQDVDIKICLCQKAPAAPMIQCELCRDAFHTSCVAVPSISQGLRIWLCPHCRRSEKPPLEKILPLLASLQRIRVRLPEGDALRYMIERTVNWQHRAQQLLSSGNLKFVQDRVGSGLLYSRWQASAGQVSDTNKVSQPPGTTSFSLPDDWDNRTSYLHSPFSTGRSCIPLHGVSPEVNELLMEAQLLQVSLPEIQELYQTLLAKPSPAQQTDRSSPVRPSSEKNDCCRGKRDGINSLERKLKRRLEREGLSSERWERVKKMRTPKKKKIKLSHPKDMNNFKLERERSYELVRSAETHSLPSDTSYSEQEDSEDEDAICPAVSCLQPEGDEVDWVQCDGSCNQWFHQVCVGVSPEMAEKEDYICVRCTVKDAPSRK
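KDM5BΔAP (200 nM final) in 50 mM HEPES pH 7.5, 0.01% Tween-20 was preincubated 10 min at RT with compound over a concentration range. Substrate mix (H3K4me3 12.5 µM, α-KG 25 µM, Fe²⁺, ascorbate, NAD⁺, FDH) was added, and NADH fluorescence change over 30 min gave dose-response curves.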
Hits are given with their value; . = inactive; ! = not confirmed by another sample. The sample as a whole holds a higher share of hits than the screen did.

SMILES	KDM5B inhibitor
Cc1cc2cc(C(=O)N3C[C@H]4CC=CC[C@H]4C3)ccc2o1	.
Cc1ccc(Br)c(C(=O)NCc2ccnc3[nH]ccc23)c1	.
CCNC(=O)CCc1c(C)nn(-c2cccc(C)c2)c1Oc1ccc(F)cc1F	.
Cc1cn2nc(C(=O)Nc3ccc(F)cc3)cc2c(N(C)Cc2ccccc2)n1	25µM
CC(=O)c1cnn(-c2cc(NC3CCCC3)nc(-c3ccccc3)n2)c1C	.
O=C(CNC(=O)c1cc(F)cc(F)c1)NCCN1CCc2ccccc2C1	.
Cc1nc(CCNC(=O)C2CC2)no1	.
CCc1n[nH]c(CC2CCN(C(=O)c3ccccc3)CC2)n1	22µM
O=C(c1cccnn1)N1CCC2(CCCN(C3CCOCC3)C2=O)C1 (stereo unspecified)	.
COc1ccc(NC(=O)c2ccc3c(c2)NC(C)(COCC2CC2)CO3)cc1OC (stereo unspecified)	.
Cc1[nH]c2ccccc2c1C(=O)C(=O)NCC1CCN(C)CC1	.
COc1cccc(CCC2CCCN(C(=O)c3ccoc3C)C2)c1 (stereo unspecified)	.
O=[S+]1([O-])NCC2(CCCN(Cc3ccc(Cl)cc3)C2)Oc2ncccc21 (stereo unspecified)	79µM
Cc1cc(C)cc(NS(=O)(=O)c2c(C)[nH]c(C)c2C(=O)N2CCCC2)c1	.
CN(C)c1ccc2nnc(-c3cc(C(=O)NCc4ccccc4)ccn3)n2n1	.
COc1cc(-c2cc(C)c3c(OC)ccc(OC)c3n2)cc2c1OCCNC2	.
Cc1ccc(CN(C(=O)c2ccc(F)cc2)c2ccccn2)o1	.
CC(C)CCn1c(=O)n(CC(=O)O)c(=O)c2c3c(sc21)COC(C)(C)C3	.
CC(=O)NC1(C)CCN(Cc2ccc(-c3ccc(N4CCOCC4)cc3)cc2)C1 (stereo unspecified)	28.2µM
C=C(C)CSc1nc2c(c(=O)[nH]c(=O)n2C)n1CCCc1ccccc1	.
O=C(c1cc(N2CCCCCC2)nc2ccccc12)N1CCOCC1	.
O=C(NCCc1ccc(Cl)cc1)c1cc(Br)cn2ccnc12	31.6µM!
COc1ncccc1-c1ncc2c(n1)OCCN(c1ccccc1)C2=O	.
CS(=O)(=O)CC(O)c1cc2n(n1)CCN(Cc1ccc(Cl)s1)C2 (stereo unspecified)	.
Cc1ccc2c(c1)[C@H]1OCCC[C@H]1C(c1ccc(O)c(Br)c1)N2 (stereo partly specified)	.
SMILES	KDM5B inhibitor
COc1ccc(CC2CN(Cc3cccc(-n4cccn4)c3)CCO2)cc1 (stereo unspecified)	.
Cc1csc(NC(=O)C2CC(=O)N(c3n[nH]c4ccccc34)C2)n1 (stereo unspecified)	.
COc1ccc(-c2[nH]c3c(c2-c2c(-n4cccc4)n(C)c(=O)[nH]c2=O)c(=O)[nH]c(=O)n3C)cc1OC	.
CNc1cc(C)nc(N2C[C@H]3CN(C(=O)N(C)C)C[C@@]3(C(=O)O)C2)n1	22.4µM
N#Cc1cccc(-c2cn3c(n2)N(C(=O)c2ccncc2)CCC3)c1	20µM
COc1ccc2c(c1)CCN=C2C[C@H]1CN(C(=O)c2cccnc2)CC[C@H]1CC(=O)O	32µM
CC(C)(C)c1ccc2c(c1)Oc1cc(C(C)(C)C)ccc1OCCOCCOCCO2	.
O=C(NCc1nnc2ccc(-c3ccc(Cl)cc3)nn12)c1cccc(Br)c1	28µM
COc1ccc(-c2ccc3ncc(Nc4ccc5c(c4)OCO5)n3n2)cn1	.
CCOc1ccc(NC(=O)Nc2cc(C)c3nc(NC(C)=O)sc3c2)cc1	.
Cn1nc(C(=O)Nc2ncc(Cc3ccc(Cl)cc3)s2)ccc1=O	.
CC(C)c1ccc(CN2CCN(C(=O)c3cccc4ncccc34)CC2)cc1	.
COc1ccc(-c2noc(C(=O)O)c2[C@@H](C)NC(=O)Cc2ccccc2)cc1	.
Cc1cccc(NC(=O)c2nc3ccccc3nc2N2CCCC2)c1	.
COc1cc(OC)cc(C(=O)Nc2ccc(Sc3c(C)c(C)nc4ncnn34)cc2)c1	.
COCc1ccc(CNC(=O)/C=C/c2sccc2C)cc1	.
COc1ccc(Cn2c(CCC(=O)Nc3cccc(Cl)c3)nc3cccnc32)cc1	.
Cc1ccc(S(=O)(=O)Oc2ccc3c(C(F)(F)F)cc(=O)oc3c2)c(C)c1	.
O=C(NCc1ccccc1Cn1cccn1)c1cn[nH]c1-c1ccc(F)cc1	.
O=C(c1cccnc1)N1CCN(C(=O)c2nnn3c2COC(c2ccc(Cl)cc2)C3)CC1 (stereo unspecified)	.
Cc1ccc2c(C(=O)NCCc3cccnc3)cc(NC(=O)C(C)C)cc2n1	20µM
Cc1nc([C@@H]2CN(C(=O)c3sccc3C)C[C@H]2C(N)=O)n[nH]1	.
COc1ccc(CC(=O)N2CC[C@@H](CC(=O)O)[C@@H](CCN(C)CCN(C)C)C2)cc1	.
CC(C)(C)C(=O)Nc1nnc(Cc2ccc(Cl)cc2)s1	.
N#CC1=C(N)OC2=C(C(=O)CC(c3cccs3)C2)C1c1ccccc1 (stereo unspecified)	.
SMILES	KDM5B inhibitor
CCCNC(=O)CSc1nnc(N2CCCCC2)n1-c1ccc(C)cc1	.
Cn1cc(C(C(=O)O)N2CCN(c3ncccn3)CC2)c2cc(C(=O)O)ccc21 (stereo unspecified)	.
Cc1ccc(C(=O)NCc2nnc3ccc(-c4ccc(C)c(C)c4)nn23)s1	28µM
C=CCOC(=O)C(C#N)c1nc2ccccc2nc1N1CCC(C)CC1 (stereo unspecified)	.
COc1ccc(C(=O)N2CCC(Oc3ncccc3C(=O)N3CCCCC3)C2)c(C)c1 (stereo unspecified)	.
CCOc1ccc(C(=O)OCc2ncc(-c3ccccc3)o2)cc1	.
O=C(Cn1c(=O)nc(-c2ccccc2)c2cc(Cl)ccc21)NCc1ccccc1	.
CCCc1noc(-c2ccn3c(CNC(=O)c4ccc5ccccc5n4)nnc3c2)n1	13µM
COc1cccc(NC(=O)Cn2nc3c(cc2=O)CCCCC3)c1	.
Cc1ccc(C(=O)N(Cc2ccncc2)C2CC2)s1	.
Cc1noc2c(-c3ccc(N4CCOCC4)cc3)cc(-c3cccs3)nc12	.
COc1cc(NC(=O)CSc2ncc(-c3ccc(F)cc3)o2)cc(OC)c1	.
NC(=O)c1cccc(CN2CCC3(CC2)Cc2ccccc2N(C(=O)C2CCCC2)C3)c1	.
COc1ccc2[nH]c(=O)c(CCC(=O)O)cc2c1	28µM
Cn1c(=O)c2c(ncn2Cc2ccc(F)cc2Cl)n(C)c1=O	.
COc1ccc(-c2noc(C(=O)O)c2[C@@H](C)NC(=O)c2ccccc2)cc1	.
Cc1nc2c(-c3ccccc3)c(C)nn2c(C)c1CCC(=O)NCc1ccc(Cl)cc1	.
Cc1cc(C)cc(N(C(=O)c2ccc3c(c2)OCO3)C2C=CS(=O)(=O)C2)c1 (stereo unspecified)	.
O=C(COc1ccccc1Cl)N1CCCC(O)(CN2CCCC2)C1 (stereo unspecified)	.
CN(C)CC(O)COc1ccc(NC(=O)Nc2ccccc2F)cc1 (stereo unspecified)	.
Cc1nn(-c2ccccc2)c(C)c1CC(=O)N1CCN(S(=O)(=O)c2ccccc2F)CC1	.
O=C(c1ccsc1)N1CCCn2cc(-c3ccccc3)nc21	.
O=C(NCc1ccnc2[nH]ccc12)c1ccccc1	.
CCc1cccc2c(C=O)c[nH]c12	.
O=S(Cc1ccc(Cl)cc1)Cc1cccc(F)c1 (stereo unspecified)	.
Cc1ccc(-c2nonc2NC(=O)c2ccco2)cc1C	.
CC(NC(=O)C(=O)C1C(=O)Nc2ccccc21)C(=O)O (stereo unspecified)	.
NC(=O)Cn1ccc2cc(OCC3CCN(C(=O)COc4ccccc4)CC3)cnc21	35µM
